Where “and” joins values, the source holds several entries; their conditions need not be identical. Identical values can stand only once. Inconclusive results are not listed. For some assays here: Measured potencies and affinities stand elsewhere. Calls of active or inactive are those of the source.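 How the source made its calls, unless noted: active means thallium flux through the channel raised or lowered by more than 3 SD from vehicle-only wells, actives on both sides; inactive means the rest.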
What was measured:
[1] = compounds altering circadian rhythm period length – cell-based, LOPAC library, luminescence reporter (AID 2774; call rule not given here;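 further: values are relative to mean of DMSO wells on each plate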); settings: circadian reporter cells, at 7 µM, actives lie on both sides
[2] = P. berghei load reduction in hepatocytes – cell-based, HepG2, luciferase luminescence, HepG2 viability, primary screen (AID 624349; in the data active means parasite load remaining mostly below about 12%, no sharp cut-off; inactive means mostly above about 10%;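 further: 100% = mean of DMSO negative control wells on the same plate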); settings: P. berghei liver stage in HepG2, luciferase luminescence, concentration not given here; parasite load remaining: stronger effect = lower value; viability: measured here: HepG2 viability without parasites
[3] = tested on: Hepatitis C virus NS3 helicase; assay: blockers of NS3h binding to ssDNA – biochemical, fluorescence polarization, LOPAC1280 library, primary screen (AID 687035; in the data active means inhibition above about 37%); settings: Purified HCV NS3 helicase, Cy5-dT15 ssDNA binding fluorescence polarization; stronger effect = higher value; concentration not given here
[4] = compounds altering Cy5-DNA-NS3h complex signal – biochemical, LOPAC1280, artefact control for HCV NS3 helicase inhibitor project (AID 687037; call rule not given here); settings: Cy5-DNA-NS3h complex fluorescence interference counterscreen
[5] = signal quenchers or enhancers, Cy5 substrate/SSB – biochemical, NIH Clinical Collection, E. coli SSB, artefact control for HCV NS3 helicase inhibitor project (AID 743268; call rule not given here); settings: Cy5-oligo bound E. coli SSB, fluorescence interference
[6] = tested on: Hepatitis C virus NS3 helicase; assay: blockers of NS3h binding to DNA – biochemical, fluorescence polarization, NIH Clinical Collection, primary screen (AID 743270; call rule not given here); settings: NS3 helicase binding to Cy5-dT15 DNA, stronger effect = higher value, concentration not given here
[7] = target: Single-stranded DNA-binding protein (Escherichia coli (strain K12)) (UniProt P0AGE0); assay: SSB-ssDNA binding inhibitors – biochemical, fluorescence polarization, NIH Clinical Collection, counter-screen for HCV NS3 helicase inhibitor project (AID 743271; in the data active means inhibition above about 28%); settings: E. coli SSB-DNA binding, stronger effect = higher value, concentration not given here
[8] = compounds distorting NS3 helicase fluorescence signal – biochemical, NIH Clinical Collection, artefact control for HCV NS3 helicase inhibitor project (AID 743272; call rule not given here;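 further: HCV NS3 helicase with a Cy5 labelled single stranded DNA probe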); settings: fluorescence interference counterscreen, HCV NS3 helicase assay; stronger effect = lower value
[9] = tested on: Neuropilin-2 / VEGF-C interaction (human); assay: small molecules blocking Neuropilin-2/VEGF-C interaction – biochemical, microplate binding format, z-score (AID 743281; call rule not given here); settings: microplate NRP2/VEGF-C binding assay; stronger effect = lower value
[10] = modulation of C. elegans fzo-1 (AID 1259413; call rule not given here;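 further: fzo-1 mutant C. elegans worms in liquid wells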); settings: C. elegans fzo-1 modulator screen, mean read-out; stronger effect = higher value
[11] = tested on: Aerobactin synthetase IucA (Klebsiella pneumoniae, hypervirulent); assay: biochemical IucA inhibition screen of LOPAC library by absorbance (AID 1346212; call rule not given here;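 further: 100% = no compound wells and 0% = no enzyme wells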); settings: IucA enzyme assay, absorbance (OD) readout; stronger effect = lower value;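 tested at 8 µM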
[12] = viability loss with induced miR-34 in A549 – imaging, A549 dox-inducible miR-34, nuclei and caspase counts, primary screen (AID 1347080;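 active means compounds whose cell count with miR-34 switched on is under 0.7 times the count with it off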); settings: A549 miR-34 inducible, Hoechst nuclei count, 48 h
[13] = blockers of cellular phospholipid synthesis – cell-based, LOPAC library, screen 4, primary screen (AID 1347384; call rule not given here); settings: animal cells, phospholipid biosynthesis inhibition screen; at 10 µM
[14] = galactose survival enhancers in mitochondrial complex I cybrids – cell-based, galactose medium, ATP luminescence, primary screen (AID 1645843;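 active means z-score of at least 1.8 in each of two replicates, scored against plate mean and spread of sample wells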;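 further: positive z means more ATP and so rescue of galactose-driven cybrid death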); settings: complex I mutant cybrid cells, 72 h, stronger effect = higher value
F380Y = assay: BK channel mutant inhibitors and activators – cell-based, U2OS BacMam, thallium flux, beta subunits, selectivity assay, profiling panel (AID 1259406); settings: U2OS BacMam BK variants, at 30 µM;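 further: initial slope of Thallos dye fluorescence rise after thallium is added; log ratio against the mean of 0.3% DMSO vehicle wells on the same plate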
F380Y/beta1 = assay: as above; settings: U2OS BacMam BK variants, at 30 µM
F380Y/beta2Delta = assay: as above; settings: U2OS BacMam BK variants, at 30 µM
F380Y/beta4 = assay: as above; settings: U2OS BacMam BK variants, at 30 µM
[15] = target: Calcium-activated potassium channel subunit alpha-1 (Homo sapiens) + Leucine-rich repeat-containing protein 26 (Homo sapiens) (UniProt Q12791+Q2I0M4); assay: as above; settings: U2OS BacMam BK variants, F380Y/Slo1WT/gamma1, at 30 µM
Sequence of Calcium-activated potassium channel subunit alpha-1 (Homo sapiens) + Leucine-rich repeat-containing protein 26 (Homo sapiens) (Q2I0M4 whole entry, looked up, one chain of several): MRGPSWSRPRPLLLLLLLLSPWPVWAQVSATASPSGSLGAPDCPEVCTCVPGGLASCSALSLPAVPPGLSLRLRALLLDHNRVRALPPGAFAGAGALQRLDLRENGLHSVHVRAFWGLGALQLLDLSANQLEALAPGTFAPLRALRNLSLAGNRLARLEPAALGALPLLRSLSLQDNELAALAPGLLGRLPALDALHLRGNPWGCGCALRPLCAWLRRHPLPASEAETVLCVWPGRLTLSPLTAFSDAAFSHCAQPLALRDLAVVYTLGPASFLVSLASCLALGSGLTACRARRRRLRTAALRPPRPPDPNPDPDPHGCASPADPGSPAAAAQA

R275C = assay: as above; settings: U2OS BacMam BK variants, at 30 µM
R275C/beta1 = assay: as above; settings: U2OS BacMam BK variants, at 30 µM
R275C/beta2Delta = assay: as above; settings: U2OS BacMam BK variants, at 30 µM
R275C/beta4 = assay: as above; settings: U2OS BacMam BK variants, at 30 µM
R275C/Slo1WT/beta2 = assay: as above; settings: U2OS BacMam BK variants, at 30 µM
[16] = blockers of polyQ-driven CASP3 activation – cell-based (AID 1583); settings: polyglutamine-induced caspase-3 activation, cell assay; stronger effect = higher value;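 tested at 10 µM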
[17] = yeast 75Q aggregation reduction – 75Q-TubU reporter (AID 1593); settings: Yeast 75Q polyglutamine aggregation reporter
[18] = restoration of touch response, mutant HTT neurons – whole organism, C. elegans mechanosensory neurons, N-terminal huntingtin (AID 1599); settings: C. elegans polyQ-huntingtin mechanosensory neurons, stronger effect = higher value
[19] = blockers of cytochrome c efflux from mitochondria – biochemical, purified mitochondria (AID 1603); settings: stronger effect = lower value;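 further: mouse liver mitochondria challenged with calcium chloride; signal normalized to the plate average as 100%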
[20] = polyglutamine aggregate formation blockers (AID 1604); settings: polyglutamine-induced protein aggregation inhibition assay; stronger effect = higher value; tested at 2.5 µM
[21] = glutamate transport activators, MN-1 cells, MN-1 cell line (AID 1612); settings: MN-1 motor neuron cells, stronger effect = higher value;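 further: tested at 1 µM final; 0% = mean of DMSO vehicle wells on each plate; positive means more glutamate uptake than control and negative means less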
[22] = GFP-Q80 aggregate reduction, neuronal-like cells, cell-based, NGF-treated PC12, GFPQ80 (AID 1614); settings: PC12 NGF-treated GFP-polyQ80 inclusion reduction;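 further: lower means fewer inclusions and 0 means no inclusions at all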
[23] = 75Q-TubH aggregate inhibition, S. cerevisiae, yeast (AID 1616); settings: S. cerevisiae 75Q-TubH polyglutamine aggregation suppression; stronger effect = higher value
[24] = viability loss in pontine glioma line – cell-based, SU-DIPG-XIII, MIPE4.0, CellTiter-Glo, qHTS, dose response (AID 1347061; cut-off not given, nearly all actives have AC50 up to about 37 µM;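 further: cells exposed to compound for 48 hours before readout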); settings: CellTiter-Glo ATP luminescence
[25] = viability loss in pontine glioma line – cell-based, JHH-DIPG-1, MIPE4.0, CellTiter-Glo, qHTS, dose response (AID 1347062; cut-off not given, nearly all actives have AC50 up to about 27 µM); settings: JHH-DIPG-1 viability, CellTiter-Glo ATP luminescence
[26] = growth inhibition of DIPG cells – cell-based, MIPE4.0 library, CellTiter-Glo luminescence, qHTS (AID 1347066; cut-off not given, nearly all actives have AC50 up to about 30 µM;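 further: cells exposed to compound for 48 hours before readout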); settings: SU-DIPG-VI viability, CellTiter-Glo ATP luminescence
[27] = measured here: relative caspase fold change +Dox/-Dox
[28] = measured here: total cells with miR-34 induction, stronger effect = lower value
[29] = measured here: total cells without miR-34 induction

C[N+]1(C)CCN(c2ccccc2)CC1
1.06 and 1.59: fold change [12, 27]
87.7%: viability [2]
inactive: period change [1] -0.125 h | parasite load remaining [2] 117% | inhibition [3] -1% | fluorescence ratio (interference) [4] 1 | fluorescence ratio [5] 1.03 | inhibition [6] 6.73% | inhibition [7] 2.21% | fluorescence ratio [8] 1.01 | z-score [9] -0.409 | mean signal [10] 284 | remaining activity [11] 113% | fold change ([12]; stronger effect = lower value) 1.02 and 0.991 | outcome [13] | z-score [14] 0.43 and 1.15 | log fold change Tl+ flux (F380Y) -0.0112 | log fold change Tl+ flux (F380Y/beta1) -0.0597 | log fold change Tl+ flux (F380Y/beta2Delta) -0.0318 | log fold change Tl+ flux (F380Y/beta4) 0.0424 | log fold change Tl+ flux [15] -0.0251 | log fold change Tl+ flux (R275C) -0.0752 | log fold change Tl+ flux (R275C/beta1) 0.0101 | log fold change Tl+ flux (R275C/beta2Delta) 0.00724 | log fold change Tl+ flux (R275C/beta4) -0.0438 | log fold change Tl+ flux (R275C/Slo1WT/beta2) -0.0166
9770 and 9860: cell count [12, 28]
9580 and 9940: cell count [12, 29]

CN=C1CN(O)C(c2ccccc2)=c2cc(Cl)ccc2=N1
1.33: cytochrome c release ratio [19]
active: log fold change Tl+ flux (R275C/beta1) 0.11
2: inclusion score [22]
68.2%: viability [2]
6.92%: inhibition [16]
11000: cell count [12, 29]
-9.17: rescue above control [18]
-4.65%: glutamate uptake change [21]
32%: inhibition of aggregation [20]
1.55: aggregation suppression score [23]
1.36: fold change [12, 27]
9820: cell count [12, 28]
inactive: parasite load remaining [2] 61% | fluorescence ratio [5] 0.93 | inhibition [6] -3.71% | inhibition [7] 1.97% | fluorescence ratio [8] 0.94 | z-score [9] 0.413 | mean signal [10] 209 | fold change ([12]; stronger effect = lower value) 0.896 | z-score [14] 0.34 | log fold change Tl+ flux (F380Y) 0.0582 | log fold change Tl+ flux (F380Y/beta1) 0.0256 | log fold change Tl+ flux (F380Y/beta2Delta) 0.0735 | log fold change Tl+ flux (F380Y/beta4) 0.0618 | log fold change Tl+ flux [15] 0.00615 | log fold change Tl+ flux (R275C) -0.0835 | log fold change Tl+ flux (R275C/beta2Delta) 0.0426 | log fold change Tl+ flux (R275C/beta4) 0.0262 | log fold change Tl+ flux (R275C/Slo1WT/beta2) -0.0229
1.19: score [17]

C[C@]12CCC(=O)C=C1CC[C@@H]1[C@@H]2CC[C@@]2(C)[C@H]1CC[C@]2(C)O
active: log fold change Tl+ flux (F380Y/beta4) -0.105
inactive: parasite load remaining [2] 82.1% | fluorescence ratio [5] 1.03 | inhibition [6] 0.4% | inhibition [7] -2.41% | fluorescence ratio [8] 0.97 | outcome [24] | outcome [25] | outcome [26] | log fold change Tl+ flux (F380Y) -0.0714 | log fold change Tl+ flux (F380Y/beta1) 0.0212 | log fold change Tl+ flux (F380Y/beta2Delta) -0.0632 | log fold change Tl+ flux [15] 0.0144 | log fold change Tl+ flux (R275C) -0.0155 | log fold change Tl+ flux (R275C/beta1) 0.014 | log fold change Tl+ flux (R275C/beta2Delta) 0.0131 | log fold change Tl+ flux (R275C/beta4) 0.00989 | log fold change Tl+ flux (R275C/Slo1WT/beta2) -0.0244
78%: viability [2]

O=C1Nc2ccc(Cl)cc2C(c2ccccc2Cl)=NC1O (centres undefined)
inactive: parasite load remaining [2] 64.7% | fluorescence ratio [5] 0.98 | inhibition [6] -3.71% | inhibition [7] -0.39% | fluorescence ratio [8] 0.96 | z-score [9] -0.398 | mean signal [10] 233 | fold change ([12]; stronger effect = lower value) 0.901 | z-score [14] 0.845
21.1%: inhibition of aggregation [20]
-10.3: rescue above control [18]
0.78: score [17]
0.626: aggregation suppression score [23]
9700: cell count [12, 28]
68.3%: viability [2]
1.36: fold change [12, 27]
-7.53%: glutamate uptake change [21]
1.2: cytochrome c release ratio [19]
10800: cell count [12, 29]
-16.4%: inhibition [16]

C[C@]12CCC(=O)C[C@@H]1CC[C@@H]1[C@@H]2CC[C@@]2(C)[C@H]1CC[C@]2(C)O
70.4%: viability [2]
inactive: parasite load remaining [2] 79.1% | fluorescence ratio [5] 1.04 | inhibition [6] -0.4% | inhibition [7] -3.18% | fluorescence ratio [8] 0.92 | log fold change Tl+ flux (F380Y) 0.00819 | log fold change Tl+ flux (F380Y/beta1) -0.00468 | log fold change Tl+ flux (F380Y/beta2Delta) 0.0319 | log fold change Tl+ flux (F380Y/beta4) 0.0289 | log fold change Tl+ flux [15] 0.0101 | log fold change Tl+ flux (R275C) -0.0214 | log fold change Tl+ flux (R275C/beta1) 0.0156 | log fold change Tl+ flux (R275C/beta2Delta) 0.0537 | log fold change Tl+ flux (R275C/beta4) 0.00195 | log fold change Tl+ flux (R275C/Slo1WT/beta2) 0.012

Clc1ccc(CON=C(Cn2ccnc2)c2ccc(Cl)cc2Cl)c(Cl)c1
active: log fold change Tl+ flux (R275C/beta1) 0.329
54.6%: viability [2]
inactive: parasite load remaining [2] 2.5% | fluorescence ratio [5] 0.95 | inhibition [6] 13.1% | inhibition [7] 7.6% | fluorescence ratio [8] 1 | fold change ([12]; stronger effect = lower value) 1.28 | z-score [14] -1.88 | log fold change Tl+ flux (F380Y) -0.0332 | log fold change Tl+ flux (F380Y/beta1) -0.00723 | log fold change Tl+ flux (F380Y/beta2Delta) -0.00783 | log fold change Tl+ flux (F380Y/beta4) -0.00465 | log fold change Tl+ flux (R275C) -0.0645 | log fold change Tl+ flux (R275C/beta2Delta) -0.0303 | log fold change Tl+ flux (R275C/beta4) 0.02 | log fold change Tl+ flux (R275C/Slo1WT/beta2) 0.0197
3280: cell count [12, 28]
2560: cell count [12, 29]
0.637: fold change [12, 27]

Reference: PubChem BioAssay
